The campaign covered roughly 310,000 compounds. About 3,900 (1.3%) were called active. This is one part of a sample in which actives are shown more often than they occur.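 The calls were made as follows: active = compounds whose thallium flux B-score, printed positive for inhibition, exceeds three library SD while starting fluorescence stays within three; inactive = the rest.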
What follows are compounds tested against Potassium voltage-gated channel subfamily KQT member 1 (Homo sapiens) (UniProt P51787) (assay: inhibitors of human KCNQ1 channel, primary screen, cell-based, thallium flux, high-throughput (AID 2642;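 also: channel opened by potassium depolarization with thallium stimulus after 20 min compound exposure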)). Details: CHO-K1 KCNQ1, FluxOR thallium flux fluorescence, at 10 µM; stronger effect = higher value.
Sequence of Potassium voltage-gated channel subfamily KQT member 1 (Homo sapiens) (P51787 whole entry, looked up): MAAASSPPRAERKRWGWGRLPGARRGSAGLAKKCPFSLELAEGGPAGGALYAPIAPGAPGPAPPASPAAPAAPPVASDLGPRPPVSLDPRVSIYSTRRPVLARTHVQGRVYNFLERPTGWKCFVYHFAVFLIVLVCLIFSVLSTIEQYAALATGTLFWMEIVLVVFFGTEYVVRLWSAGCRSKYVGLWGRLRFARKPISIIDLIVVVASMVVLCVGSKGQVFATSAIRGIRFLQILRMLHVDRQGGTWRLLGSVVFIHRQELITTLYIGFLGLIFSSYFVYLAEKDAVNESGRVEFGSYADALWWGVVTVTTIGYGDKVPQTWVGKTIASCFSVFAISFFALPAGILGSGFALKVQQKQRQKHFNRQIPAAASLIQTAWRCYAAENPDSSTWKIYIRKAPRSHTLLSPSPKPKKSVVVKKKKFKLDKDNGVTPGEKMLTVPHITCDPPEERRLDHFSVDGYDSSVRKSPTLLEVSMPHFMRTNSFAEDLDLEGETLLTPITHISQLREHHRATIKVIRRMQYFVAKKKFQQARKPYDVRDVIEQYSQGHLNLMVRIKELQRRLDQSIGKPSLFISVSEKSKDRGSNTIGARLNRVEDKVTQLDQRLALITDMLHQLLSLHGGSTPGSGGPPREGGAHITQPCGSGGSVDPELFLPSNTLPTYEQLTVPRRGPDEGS

B-score, inactive:
O=[N+]([O-])/C=C/c1ccc2c(ccn2Cc2ccccc2)c1
Clc1ccc2nc(CSc3ccccc3)cn2c1
CC(C)CCNC(=O)Cn1c(=O)oc2cc(S(=O)(=O)N3CC(C)CC(C)C3)ccc21 (stereo not given)
COc1cccc(OCC(O)CNC(=O)c2oc3c(C)c(C)ccc3c2C)c1 (stereo not given)
CCCN(CC1COc2ccccc2O1)C(=S)Nc1ccc(C)cc1 (stereo not given)
CCC(=O)NC(Nc1nc2ccc(C)cc2s1)(C(=O)OC)C(F)(F)F (stereo not given)
CC(=O)N/N=C/c1cc2c(cc1[N+](=O)[O-])OCO2
NC(=O)[C@H]1CC2(CC(c3cccc(NC(=O)[C@H]4CCC(=O)N4)c3)=NO2)CN1C(=O)c1ccccc1C(=O)c1ccccc1 (stereo not given in full)
Cc1ccccc1-n1cc(CNC(=O)C2CCC(=O)N(C3CC3)C2)cn1 (stereo not given)
CN(Cc1ccccc1)C(=O)COC(=O)c1ccccc1Nc1ccccc1
NC(=O)C1CCN(C(=O)CC2C(=O)NCCN2Cc2cccc(Oc3ccccc3)c2)CC1 (stereo not given)
O=C(CNS(=O)(=O)c1ccccc1)NCC(=O)OCc1ccccc1F
CN(Cc1ccc(F)cc1Cl)S(=O)(=O)c1cccs1
CCC(C)(C(=O)NC1CCCCC1)N(C)C(=O)c1ccc2c(c1)OCO2 (stereo not given)
Cc1c(C(=O)NCCCc2ccccc2)cccc1[N+](=O)[O-]
Cc1ccc(CS(=O)Cc2ccc(C(=O)N3CCOCC3)o2)cc1 (stereo not given)
O=C1NC(=O)C(c2ccc(Cl)cc2)N1 (stereo not given)
CCOC(=O)N1CCN(C(=O)C2CCN(Cc3ccc(OC)cc3OC)CC2)CC1
CCn1cnc2scc(-c3ccc(C)c(C)c3)c2c1=O
O=C1CCN(Cc2ccccc2)CCN1[C@H](CSc1ccccc1)c1ccccc1
Cc1ccc(NC(=O)COc2ccc(-n3ccnc3)cc2)cc1Cl
COc1ccc(CCNCC(O)Cn2ccc3ccccc32)cc1OC (stereo not given)
COc1ccc(C)cc1NC(=O)NCCCCc1ccccc1
COc1ccc(S(=O)(=O)N2CCOCC2)cc1NC(=O)COc1ccccc1
S=C(Nc1cccc(Cl)c1)Nc1ccc2cn[nH]c2c1
COc1cccc(/C=N/NC(=O)c2[nH]nc3c2CCc2ccccc2-3)c1O
O=[N+]([O-])/C(N=Nc1ccccc1)=N\Nc1ccccc1
COc1ccc(-c2oc3ncnc(NCCCO)c3c2-c2ccc(OC)cc2)cc1
CCc1noc(C)c1C(=O)Nc1nc2ccc(OC)cc2s1
COc1ccc(-n2c(C)cc(C(=O)COC(=O)c3cc(OC)c(OC)cc3NC(=O)c3cccs3)c2C)cc1
c1ccc2c(NC3C4CC5CC(C4)CC3C5)nc(N3CCOCC3)nc2c1 (stereo not given)
COC(=O)c1ccc(NCC(=O)c2ccccc2)cc1
CCOc1ccc(S(=O)(=O)N2CCC(C(=O)OCc3ccc(OC)cc3)CC2)cc1
COc1ccc(Cl)cc1NC(=O)NC(C)C(C)(C)C (stereo not given)
CC(C)/C=N/NC(=O)c1cc(Br)ccc1O
CC(=O)Nc1ccc(S(=O)(=O)Nc2ccc(-c3ccc4nnc(C)n4n3)cc2)cc1
COc1ccccc1C(c1nnnn1CC1CCCO1)N1CCN(c2ccccc2)CC1 (stereo not given)
O=C1/C(=C/c2ccc(F)cc2)SC(=S)N1CCCC(=O)N1CCCCC1CCO (stereo not given)
COc1ccc(S(=O)(=O)N2CCCCCC2)cc1C(=O)OCC(=O)Nc1cc(C)on1
COc1ccccc1NC(=O)c1ccc(N2CC3CC(C2)c2cccc(=O)n2C3)c(NC(=O)c2cccnc2)c1 (stereo not given)
CC(C)CCN1C(=O)c2ccc(C(=O)Nc3cccc(S(N)(=O)=O)c3)cc2C1=O
CCC(C)[C@H](NC(=O)N1c2ccccc2NC(=O)[C@@H]1C(C)C)C(=O)N[C@@H](Cc1ccccc1)C(=O)O (stereo not given in full)
Cc1nnc(-c2ccc(Oc3ccc(C)c(C)c3)c([N+](=O)[O-])c2)o1
COc1cnc(-c2ccccn2)nc1Oc1ccc(C(C)(C)C)cc1
COc1ccc(N2CCN(C(=O)Cn3cnc4sc(C)c(S(=O)(=O)N5CCOCC5)c4c3=O)CC2)cc1
CCOC(=O)N1CCN(C(=O)c2cc3c(-c4ccc(Cl)cc4)nn(C)c3s2)CC1
CN1CCc2ccccc2C1Cc1ccccc1NC(=O)c1sc2ccccc2c1Cl (stereo not given)
N/C(=N\c1nc2ccccc2o1)NC(=O)C(Cc1ccccc1)N1C(=O)c2ccccc2C1=O (stereo not given)
Cc1nc(C(=O)NCc2ccccc2)sc1C1(C)CC(c2cccnc2)=NO1 (stereo not given)
CCC(CC)C(=O)N1CCN(c2cccc(C)c2C)CC1
COc1cccc(/C=N/Nc2ncc(C(F)(F)F)cc2Cl)c1O
CN(C)/C=C(/C(=O)c1ccc(F)cc1)S(=O)(=O)c1ccc(F)cc1
COc1ccc(C(=O)Nc2sc(C)c(C)c2CN2CCOCC2)cc1
COc1ccc(/C=C(\NC(=O)c2ccc(OCC(C)C)cc2)C(=O)OCc2ccco2)cc1
CC(C)NS(=O)(=O)c1ccc(NC(=O)C2CCCCC2)cc1
CCN(C(=O)COC(=O)c1sccc1C)c1c(N)n(Cc2ccccc2)c(=O)[nH]c1=O
COc1ccc(OC)c(CCNC(=O)CCn2ccc3cc(S(=O)(=O)N4CCCC4)ccc32)c1
Cc1ccccc1NS(=O)(=O)CCCCC(Cl)(Cl)Cl
Cc1ccc(Cl)cc1NC(=O)C1CCCN(c2cnccn2)C1 (stereo not given)
COC(=O)c1ccccc1NC(=S)NC(=O)c1ccccc1F
CC(=O)Nc1ccc(C(=O)N(C2=NC(C)CS2)c2ccc(Cl)cc2)cc1 (stereo not given)
COC(=O)c1ccc(NC(=O)c2cc(Cl)ccc2OC)cc1
Cc1c(CN2CC[C@@H](N3CCN(c4ccccn4)CC3)[C@H](O)C2)[nH]c2ccc(F)cc12
Cc1ccc(C(=O)c2c(NC(=O)c3ccncc3)sc3c2CCCC3)cc1
CC1CCN(CCC(=O)Nc2ccccc2)CC1
O=S(=O)(c1ccc(Cl)cc1)c1nc(-c2ccco2)oc1N1CCCCC1
Cc1cc(C)cc(NC(=O)CCN2C(=O)c3ccccc3C2=O)c1
C=CCn1c(-c2sc(-c3ccccc3)nc2C)n[nH]c1=S
Nc1nnnn1/N=C/c1cc([N+](=O)[O-])ccc1O
O=C(NCCc1ccc(Cl)cc1)c1cccc(N2CCCC2=O)c1
COCOc1cc(O)c(C(=O)/C=C/c2ccc(OCOC)c(OCOC)c2)c(OCOC)c1
O=C(CCCN1C(=O)/C(=C\c2ccccc2)SC1=S)Nc1ccccc1O
CSc1ccccc1NC(=O)c1cc(C2CC2)on1
COc1ccc(S(=O)(=O)N2CCN(C)CC2)c(C)c1
O=C1CCC(=O)N1c1ccc(NCCc2ccccc2F)c([N+](=O)[O-])c1
CCOC(=O)c1ccc(NC(=O)c2cccnc2)cc1
CCOc1cc(CN2CCCC(CO)(Cc3ccc(F)cc3F)C2)ccc1OC (stereo not given)
COc1ccccc1C(=O)NC(=S)NC12CC3CC(CC(C3)C1)C2
CC(C)(C)OC(=O)N/N=C/c1cn(-c2ccccc2)nc1-c1cccnc1
C=CCn1c(Cn2nnc3ccccc32)nnc1SCC(=O)N/N=C/c1cc(Br)cc(OC)c1O
COC(=O)c1ccc(/C=C2/C(=O)Oc3ccccc32)cc1
Cc1ccc(OCCCCN2CCCCC2)c(Br)c1
CCOC(=O)C1(Cc2ccccc2C(F)(F)F)CCN(C(=O)c2cc(C)n(C)n2)CC1
COc1cccc(C(=O)Nc2nnc(S(=O)(=O)N(C)c3ccccc3)s2)c1

B-score, active:
CC(/C=C/c1ccccc1)=N\NC(=O)C1CC1(C)c1ccccc1 (stereo not given) 9
CC(C)(C)Cc1nnc(NC(=O)c2cc(-c3ccccc3)nc3ccccc23)s1 11
Cc1cccc(-c2nc3ccc(C(=O)NCCN4CCN(C)CC4)cc3nc2-c2cccc(C)c2)c1 7
Cc1noc(C)c1CSCC(=O)Nc1nc2ccc(Oc3ccccc3)cc2s1 8
CCCC(=O)N1CCN(c2nnc(-c3ccc(C)cc3)c3ccccc23)CC1 7
O=C(Nc1nc2ccc([N+](=O)[O-])cc2s1)c1ccc(S(=O)(=O)N2CCCc3ccccc32)cc1 9
Cc1cccc(NC(=O)c2sc(-c3ccccc3)nc2-c2ccc([N+](=O)[O-])cc2)c1 6
CC1Cc2ccccc2N1C(=O)c1cc2sccc2n1Cc1ccccc1 (stereo not given) 6
CC[n+]1cc(C)ccc1/C=C/c1ccc(N(C)C)cc1 14
O=C1CCc2cc(S(=O)(=O)N3CCC(C(=O)NCc4ccccc4Cl)CC3)ccc2N1 8
CCCCn1ccnc1C(=O)c1cccc(S(=O)(=O)N2c3ccccc3CC2C)c1 (stereo not given) 6
COc1ccc(C(=O)NC2CCCc3c2cnn3-c2cccc(C)c2C)c(OC)n1 (stereo not given) 11
Cc1ccccc1C(=O)OC1OC(=O)C(Cl)=C1Nc1ccccc1 (stereo not given) 11
COc1cc(/C=C(\C#N)c2nc3ccccc3[nH]2)ccc1O 9
CC1CCC(N2CC(=O)N(Cc3ccc4c(c3)OCO4)C(c3ccc(F)cc3)C2=O)CC1 (stereo not given) 6
N#CC1=C(SCc2ccc(C#N)cc2)N=C(N)C(c2nc(-c3ccccc3)cs2)C12CCCCC2 (stereo not given) 6
Cc1cc(C)cc(N(CC(=O)N2CC=C(c3ccccc3)CC2)S(=O)(=O)c2c(C)noc2C)c1 6
C=CCOC(=O)C1=C(C)NC(SCC(=O)OCC)=C(C#N)C1c1ccc(C)cc1 (stereo not given) 6
CCN(CC)CC(=O)Nc1sc2c(c1C(=O)c1ccccc1C)CCC2 8
CCn1c(C)c(C)c2cc(C(=O)N3CCN(c4cccc(C)c4C)CC3)ccc21 10
O=[N+]([O-])c1cccc(Nc2c3ccccc3nc3ccccc23)c1 8

Reference: PubChem BioAssay AID2642 (Johns Hopkins Ion Channel Center, 2010)
